Source: PubChem
KCNH2 WT inh: qHTS for Inhibitors of KCHN2 3.1: Wildtype qHTS. Voltage-gated inwardly rectifying potassium channel KCNH2 (Homo sapiens), Q12809. U2OS, BacMam KCNH2, thallium flux FluxOr; stronger effect = lower value. activity change, % at 1.84 µM. 340,000 compounds, 0.37% hits;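 active = maximum activity change below -70%; inconclusive = maximum activity change between -70% and -50%; inactive = maximum activity change above -50%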
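U2OS cells were transduced with wild-type KCNH2 virus (2.03 x 10^8 / mL) for 4 h at room temperature, then cultured overnight at 37 C. Thallium flux was read with FluxOr dye. Rate constants were normalized to DMSO controls.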
HEK293 tox: qHTS of GLP-1 Receptor Inverse Agonists: Cytotox Screen; HEK293 cAMP-luciferase reporter cells, luminescence, 24 h; Potency, µM (highest dose often 38.3 µM), most hits filed as inhibitors; 410,000 compounds, 0.13% hits;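 also: loss of luciferase light is scored as toxicity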
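Seeding density was 200 cells/uL; after overnight-length (12 h) culture, 23 nL compounds went on for 24 h at 37 °C. Readout used a luciferase detection reagent, luminescence taken after 12 min at room temperature.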
GLS inh: qHTS for Inhibitors of Glutaminase (GLS) | Glutaminase kidney isoform, mitochondrial (Homo sapiens), O94925 | GLS enzymatic activity, qHTS titration | Potency, µM (top dose mostly 45.5 µM), most hits filed as inhibitors | 410,000 compounds, 0.21% hits | AID 624170, 2012
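Human kidney-isoform GLS in 45 mM KH2PO4 pH 8.2, 0.02% Tween-20, with compound, started with 1mM L-Glutamine (added stock). Glutamate oxidase/HRP/Amplex red coupled fluorescence read at start and after 30 min at RT.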
GLP1R inv ag: qHTS of GLP-1 Receptor Inverse Agonists (Inhibition Mode); Glucagon-like peptide 1 receptor (Homo sapiens), P43220; HEK293 GLP-1R CRE-luciferase, luminescence, 24 h; GLP-1R form is constitutively active; Potency, µM (doses to about 38.3 µM), most hits filed as inhibitors; 410,000 compounds, 1.6% hits; also: nearly all actives have a fitted effect of over 55% in size
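qHTS in 1536-well format: reporter HEK293 cells expressing constitutive GLP-1R activity in DMEM + 10% Nu serum, 24 hr with compounds at 37 deg C, luminescence read after 12 min with detection reagent.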
KCNH2 3.1 inh: qHTS for Inhibitors of KCHN2 3.1: Mutant qHTS; U2OS KCNH2 3.1, thallium flux FluxOr; stronger effect = lower value; activity change, % (tested at about 1.8 µM); 340,000 compounds, 0.95% hits; Potassium voltage-gated channel subfamily H member 2, brain isoform KCNH2 3.1 (human); AID 720553, 2013;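 active = maximum activity change below -70%; inconclusive = maximum activity change from -70% to -50%; inactive = maximum activity change above -50%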;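 also: thallium influx rate constant from kinetic fluorescence after stimulation buffer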
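Steps: virus added to U2OS suspension (4 h, RT, dark); medium with 10% FBS added, cells plated, 37 C overnight; FluxOr/Red40 loading buffer 45 min RT; stimulation buffer, 2 min kinetic read; rate constant normalized.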
GLP-1R agonist: qHTS of GLP-1 Receptor Agonists. HEK293 GLP-1R CRE-luciferase, luminescence, 4-6 h; cells express a hypersensitive GLP-1R form. 380,000 compounds, 0.007% hits. Potency, µM (doses to about 45.6 µM), hits mostly activators
Hits are given with their value; - = inactive; ? = inconclusive; . = not tested or not shown. Sampled rows, rich in hits. Any-hit rate of the full collection: about 2.8%. Unless noted, calls follow the shape of the dose curve; as a rule, active = well fitted curve in the direction sought with a large enough effect; inconclusive = small, poorly fitted or top-dose-only effect, or another doubt; inactive = no such curve, though single readings can be large; an effect the other way counts as inactive or inconclusive.

SMILES	KCNH2 WT inh	HEK293 tox	GLS inh	GLP1R inv ag	KCNH2 3.1 inh	GLP-1R agonist
OC(COc1ccc(Cl)cc1)CN1C2=NCCCN2c2ccccc21 (configuration not stated)	-146	-	-	?	-97	-
CCc1nnc(NC(=O)c2nc(Cl)ccc2Cl)s1	-	-	-	-	-	-
Cc1ccc(CNC(=O)CS(=O)(=O)c2cccc3nsnc23)cc1	.	-	-	-	.	-
Cc1cc(C(C)(C)C)cc(S(=O)(=O)NCCc2ccncc2)c1C	-	-	-	-	-	-
COc1ccc(C2(O)CCN(CC(=O)Nc3nc(-c4ccccc4)cs3)CC2)cc1	-	-	-	7.1µM	?	-
COc1cccc(C(=O)NC(=S)Nc2ccccc2N2CCCC2)c1	-	?	-	5µM	-	-
Fc1ccc(-c2nc(Nc3ccc(F)c(Cl)c3)nc3c2COc2ccccc2-3)cc1	.	-	-	-	.	.
CCCSc1nnc(Cc2cc(=O)[nH]c(=O)[nH]2)n1-c1cc(C)ccc1C	-89	-	-	-	-	-
CCSc1ncc(Cl)c(C(=O)N(Cc2ccc(C(C)(C)C)cc2)C2CCS(=O)(=O)C2)n1 (configuration not stated)	.	-	-	?	.	.
OCCN1CCN(CC/C=C2/c3ccccc3CSc3ccccc32)CC1	-	?	-	8.9µM	-	-
CN(C)Cc1c(C(=O)N/N=C/c2ccc(OCc3ccc(F)cc3)cc2)nnn1-c1nonc1N	-	-	-	-	-76	-
CCc1ccc(C(O)c2ncc(-c3ccccc3F)[nH]2)cc1 (configuration not stated)	.	-	-	-	.	-
O=C(CCCn1c2ccccc2c(=O)c2ccccc21)Nc1cccc(Cl)c1	.	-	-	6.3µM	.	.
CC(=O)Nc1ccc(-c2nnc(SCC(=O)c3ccc([N+](=O)[O-])cc3)o2)cc1	.	-	-	-	.	-
CC(C)N(C(=O)[C@H]1C[C@H](CC(=O)NCC23CC4CC(CC(C4)C2)C3)C(=O)N2CCc3c([nH]c4ccc(Cl)cc34)[C@]12C)C(C)C	-	-	-	-	-	-
CC(=O)N(C1=C(Cl)C(=O)c2ccccc2C1=O)C1CCCCC1	-	-	6.31µM	?	-	-
CCOC(=O)CCC(=O)Nc1nnc2n1CCS2	.	-	-	-	.	-
O=C(CN1C(=O)NC2(CCc3ccccc32)C1=O)Nc1cccc(Cl)c1 (configuration not stated)	-	-	-	11µM	-	-
COc1ccc(CNC(=O)CN(C)Cc2ccc(SC)cc2)cc1	-	-	-	?	-78	-
N=C1N=C(N)c2cc3ccccc3cc21	.	.	-	.	.	-
Nc1nc(CN2CCN(c3ccccn3)CC2)nc(Nc2ccc(Cl)cc2)n1	-104	-	-	?	-	-
Clc1ccc(-c2cc(CN3CCCCC3)no2)cc1Cl	-	-	-	10µM	-	-
Cn1cc(S(=O)(=O)c2ccccc2)c(=O)c2cc(F)c(N3CCN(c4ccccc4)CC3)cc21	.	-	-	-	.	.
COc1ccc(C)cc1NC(=O)c1oc2ccc(S(=O)(=O)N3CCC4(CC3)OCCO4)cc2c1C	.	-	-	-	.	.
O=C(CSc1ncnc2c1nnn2Cc1ccc(F)cc1)NCC1CCCO1 (configuration not stated)	-	?	-	13µM	-	-
O=C(CN1CCN(C/C=C/c2ccccc2)CC1)NCc1ccc(Cl)cc1	?	-	-	?	-124	-
Cc1cc(C)cc(N2C(N)=NC(N)=NC2c2ccccc2F)c1 (configuration not stated)	-	-	-	?	-	-
Cc1ccc(S(=O)(=O)N(CC(O)CN2C(=O)NC(C)(C)C2=O)c2cccc(C)c2)cc1 (configuration not stated)	-	-	-	-	-	-
COCCN(Cc1ccccc1)C(=O)c1cccc(S(=O)(=O)N2CCN(c3ccccc3)CC2)c1	-	-	-	10µM	-	-
